The results in this text go back to PubChem BioAssay (NCI).

This is part of a sample that, as a whole, favours compounds with a hit. Of some 83,000 tested, about 20% had one in any assay.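 Assay: single dose, 48 h. Readout: percent growth (0 = no net growth; negative = cell death). Active: <10.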 The source made the active and inactive calls.

The subject of the test is HOP-92 NSCLC. Kind of test: NCI-60 one-dose screen, 48 h (100 = growth as untreated, 0 = no growth, -100 = all killed). To be noted: 10 µM unless noted. As to the method:
Growth inhibition of the HOP-92 human Non-Small Cell Lung tumor cell line is measured as a screen for anti-cancer activity. Cells are grown in 96 well plates and exposed to the test compound for 48 hours. Compounds are tested at a single concentration, which is 10^-5 M for most compounds. The reported endpoint is percent growth (GI% or GIPRCNT), where numbers from 0 - 100% represent growth inhibition, and numbers from -100% - 0 represent cell death. For example, a value of 40 represents 60% growth inhibition. A value of 0 means no net growth occurred over the course of the experiment. A value of -40 indicates 40% of cells at the beginning of the experiment died by the end of the experiment. A value of -100 means all cells are dead at the end of the experiment.
NCI-60 Human Tumor Cell Lines Screen was performed using the standard one-dose NCI protocol, which is described in more detail at https://dtp.cancer.gov/discovery_development/nci-60/default.htm.
Compounds with GIPRCNT values below 10 were considered active. Activity score was based on GIPRCNT using the following formula: […]
Score is 0 for GIPRCNT values of 100 or above, 50 for GIPRCNT values of 0, and 100 for GIPRCNT values of -100.
Turning to `COc1cc2c(cc1OC)C(=O)OC2`, the growth is 75.5% (inactive).

Regarding `COc1ccc(C(=O)C(CN(C)C)c2ccccc2)cc1` (stereo not given), the growth was -4.35% (active).

Consider `Nc1ccc(N(O)/C=C2\C=CC=CC2=O)cc1N`, for which the growth is 91.3% (inactive).

Regarding `C=C1NC(=O)C(C(C)CC)NC(=O)C2CSCC(NC(=O)CCC(=O)O)C(=O)NC(Cc3ccccc3)C(=O)NC(C)C(=O)NC(CC(C)CC)C(=O)NC(C(=O)NC(Cc3ccccc3)C(=O)N3CCCC3C(=O)N2)C(C)OC(=O)C(CO)NC(=O)C(C(O)COC)N(C)C(=O)C(C(C)C)NC(=O)C(CC(C)CC)NC1=O` (stereo not given), the growth was 42% [6 µM] (inactive).

In the case of `CCCCCCCCCCCCCC[N+](C)(C)CCCCCCCCCCCCCC`, the growth was 8.4% (active).

For the molecule `Fc1ccc2c(CN3CCO[C@H](COc4cccc(Cl)c4)C3)c[nH]c2c1`, the growth is 45.2% (inactive).

On to `Nc1nc(N)c2c(n1)NC(c1sc(Cl)nc1Cl)CC(c1ccccc1)=N2` (stereo not given), for which the growth is 48.7% (inactive).

On to `CCOC(=O)C(=CNc1ccccc1Cl)C(=O)OCC`, for which the growth was 97.2% (inactive).

As for `CC1=C(C(=O)Nc2ccc(F)cc2)C(c2ccccc2)C2=C(CC(C)(C)CC2=O)N1` (stereo not given), the growth is -3.3% (active).

For the molecule `Cc1ccc(-c2cnc3sc4ccc(Cl)cc4n23)cc1`, the growth was 85.6% (inactive).

In the case of `COC(=O)C1(C)COP(=O)(NC23CC4CC(CC(C4)C2)C3)OC1` (stereo not given), the growth is 83.6% (inactive).

Turning to `c1ccc(C(CC2=NCCCN2)c2ccccc2)cc1`, the growth is 82.6% (inactive).

On to `O=C1OCC2=C1C(c1cccc(Br)c1)c1cc3c(cc1N2CCO)OCCO3` (stereo not given), for which the growth is 25.2% (inactive).

In the case of `C#CC[C@@H]1C[C@]2(C)[C@H]3CC[C@@H]4[C@H]5C(C(=C)C)CC[C@]5(C(=O)NCCN(CCN)CCN)CC[C@@]4(C)[C@]3(C)CC[C@H]2C(C)(C)[C@H]1OC(C)=O` (stereo not given in full), the growth is 66.3% (inactive).

For `CCCCCCCCCCCCCCCCOc1ccc(S(=O)(=O)N(C)C)cc1[N+](=O)[O-]`, the growth is 46.2% (inactive).

Take `CCN(CC)CCCC(C)Nc1cnc(C(=O)Nc2cccc3ccc(OC)nc23)cn1` (stereo not given): the growth is 49.5% (inactive).

Turning to `Cn1nc(C(F)(F)F)cc1-c1cc(Cl)c(OCc2ccc(Cl)cc2)c(-c2ccc(Cl)c(C(F)(F)F)c2)c1O`, the growth is -25.8% (active).

In the case of `O=C1c2ccccc2C(=O)c2c1oc1ccc3ccccc3c21`, the growth was 102% (inactive).

For `C=CC[C@]1(O)CC[C@H]2[C@@H]3CCc4cc(O)ccc4[C@H]3CC[C@@]21C`, the growth was 115% (inactive).

Take `O=C(NNC(=S)Nc1ccccc1)c1ccc(Nc2ncnc3c2cnn3-c2cccc(Br)c2)cc1`: the growth was 93.5% (inactive).

`N#Cc1nc(-c2cccc(Br)c2)cc(-c2ccc(Nc3nc(N4CCCCC4)nc(N4CCCCC4)n3)cc2)c1N`: the growth was -69.4% (active).

As for `CC(=O)OC1Oc2ccccc2-c2oc3nc(=N)n(C)c-3cc21` (stereo not given), the growth is 99.1% (inactive).

`CC(C)=CCC[C@H](C)c1ccc(C)c2c1OCN(CCO)C2`: the growth was 4.21% (active).

Regarding `COc1cc(/C=C2\C(=O)Nc3ccc(N(C)C)cc32)cc(OC)c1OC`, the growth is 33.2% (inactive).

As to `C#CC[C@@H]1C[C@]2(C)[C@H]3CC[C@@H]4[C@H]5C(C(=C)C)CC[C@]5(C(=O)NCCCCCCCCN)CC[C@@]4(C)[C@]3(C)CC[C@H]2C(C)(C)[C@H]1OC(C)=O` (stereo not given in full), the growth was 70.6% (inactive).

In the case of `O=C(Nc1ccccc1)C(CCCCN1C(=O)c2ccccc2C1=O)N1C(=O)c2ccccc2C1=O` (stereo not given), the growth is 76.8% (inactive).

Consider `COc1cc(C2CC(c3ccc(Nc4ccnc5cc(Cl)ccc45)cc3)=NN2c2ccccc2)cc(OC)c1OC` (stereo not given), for which the growth was 52.5% (inactive).

`Fc1cc(-c2nnc3sc(-c4ccc(Cl)cc4)nn23)c(Cl)cc1Cl`: the growth was 74.8% (inactive).

Turning to `O=C1OC(c2ccc(-c3ccccc3)cc2)=C/C1=C/c1c(Cl)cccc1Cl`, the growth is 59% (inactive).

On to `COCCCNCC(=O)Nc1c(C)cccc1C`, for which the growth is 103% (inactive).

Turning to `NC(=O)c1noc(C(=O)c2ccccc2)c1N`, the growth was 107% (inactive).

Turning to `O=C(O)C1[S][Sb]([CH](C(=O)O)[CH](C(=O)O)[Sb]2[S]C(C(=O)O)C(C(=O)O)[S]2)[S]C1C(=O)O` (stereo not given), the growth was 91.6% (inactive).

For `COc1ccc(C(=O)c2cc(C)c(OC)c(C)c2)cc1OC(=O)CCl`, the growth is 96.5% (inactive).

As for `COc1ccc(NC(=O)c2ccc(C(F)(F)F)nc2Nc2ccc(Cl)cc2C)cc1Cl`, the growth is -8.93% (active).

As to `CC1=NN(c2cccc(S(N)(=O)=O)c2)C(=O)C1`, the growth was -30.8% (active).

For `Cc1ccc(NC(=O)c2nc(S(C)(=O)=O)oc2-c2ccc(F)cc2)cc1Nc1ccc2ncn(C)c(=O)c2c1`, the growth was 108% (inactive).

As to `NCCCOc1cc2ccccc2cc1C(=O)NCCCOc1cc2ccccc2cc1C(=O)Nc1ccc(Cl)cc1O`, the growth was -75.9% (active).

`CCOC(=O)c1ccc(NCCC(=O)O)cc1`: the growth was 89.4% (inactive).

As for `CCCCCCCCCCCC1=NC(C)(C)CN1C(C)(C)CO`, the growth is 28.7% (inactive).

With `CCc1ccc(Nc2cc(C)c3ccc(O)cc3n2)cc1`, the growth was 74.4% (inactive).
